Results published in PubChem BioAssay (NCI).
This is part of a sample that, as a whole, favours compounds with a hit. Of some 79,000 tested, about 15% had one in any assay. The source made the active and inactive calls. Cut-off read from the data, not from the text of the source: active = growth inhibition above about 70%; inactive = the rest.

Legend:
[1] = NCI Yeast Anticancer Drug Screen. Data for the rad52 strain (AID 147);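 note: 0% = growth of vehicle-treated control cultures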; details: S. cerevisiae rad52 mutant growth inhibition, active compounds read high
How it was run: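 Read-out: growth inhibition versus vehicle-treated controls. Cells were a DNA repair-deficient yeast strain treated with compounds.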

[2] = NCI Yeast Anticancer Drug Screen. Data for the wt1 strain (AID 149);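 note: 0% = growth of vehicle-treated wt1 cultures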; details: S. cerevisiae wt1 strain (SPY 50644) growth inhibition, active compounds read high
How it was run: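 Compounds are added to wt1 yeast cultures. Growth is then measured. Inhibition is expressed relative to vehicle-treated controls.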

[3] = NCI Yeast Anticancer Drug Screen. Data for the rad50EPP+ strain (AID 151);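 note: 0% = growth of vehicle-treated control cultures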; details: S. cerevisiae rad50 mutant strain, active compounds read high
How it was run: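 Growth inhibition read against vehicle controls in rad50EPP+ yeast, a strain altered in DNA damage repair, after compound exposure.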

[4] = NCI Yeast Anticancer Drug Screen. Data for the mgt1 strain (AID 153); details: S. cerevisiae mgt1 mutant growth inhibition, active compounds read high
How it was run: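 mgt1 yeast grown with test compound; read-out is growth inhibition versus vehicle-treated cultures.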

[5] = NCI Yeast Anticancer Drug Screen. Data for the rad50 strain (AID 155);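 note: 0% = growth of vehicle-only cultures of the same strain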; details: S. cerevisiae rad50 strain growth inhibition, active compounds read high
How it was run: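 Inhibition values express reduced yeast growth in compound-treated cultures relative to vehicle-treated controls.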

[6] = NCI Yeast Anticancer Drug Screen. Data for the mec2-1 strain (AID 157); details: S. cerevisiae mec2-1 strain, active compounds read high
How it was run: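 Yeast mec2-1 mutant treated with compound. Readout: growth inhibition vs vehicle controls.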

[7] = NCI Yeast Anticancer Drug Screen. Data for the rad14 strain (AID 159);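 note: 0% = growth of vehicle-treated control cultures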; details: S. cerevisiae rad14 strain growth inhibition, active compounds read high
How it was run: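 A mutant yeast strain defective in DNA damage repair is treated with compound; inhibition of its growth is scored against untreated, vehicle-exposed cultures.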

[8] = NCI Yeast Anticancer Drug Screen. Data for the sgs1 mgt1 strain (AID 161);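 note: 0% = growth of cultures given vehicle only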; details: S. cerevisiae sgs1 mgt1 strain, active compounds read high
How it was run: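 Genetically altered yeast, compound exposure, growth inhibition relative to vehicle.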

[9] = NCI Yeast Anticancer Drug Screen. Data for the CLN2oe strain (AID 163);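 note: 0% = growth of vehicle-only control cultures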; details: S. cerevisiae CLN2oe strain, active compounds read high
How it was run: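 Read-out: yeast growth inhibition, expressed relative to vehicle-only controls. The strain bears an engineered cell-cycle alteration.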

[10] = NCI Yeast Anticancer Drug Screen. Data for the cln2 rad14 strain (AID 165);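 note: 0% = growth equal to vehicle treated cultures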; details: S. cerevisiae cln2 rad14 strain, active compounds read high
How it was run: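 cln2 rad14 yeast strain; compound exposure; growth inhibition read vs vehicle controls.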

[11] = NCI Yeast Anticancer Drug Screen. Data for the bub3 strain (AID 167); details: S. cerevisiae bub3 mutant strain, active compounds read high
How it was run: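 Steps: expose the mutant yeast strain to compound; grow alongside vehicle-treated cultures; measure growth; express inhibition against the vehicle cultures.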

[12] = NCI Yeast Anticancer Drug Screen. Data for the wt2 strain (AID 169);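 note: 0% = growth of vehicle-treated yeast cultures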; details: S. cerevisiae wt2 strain growth inhibition, active compounds read high
How it was run: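 Read-out: growth inhibition versus vehicle-treated control cultures after compound exposure of the yeast strain.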

[13] = NCI Yeast Anticancer Drug Screen. Data for the mlh1 strain (AID 171);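 note: 0% = growth of vehicle-treated control cultures of the same strain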; details: S. cerevisiae mlh1 strain growth inhibition, active compounds read high
How it was run: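 Read-out: growth inhibition versus vehicle controls. Strain: engineered yeast with a defined DNA repair or cell cycle defect, compound-treated.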

[14] = NCI Yeast Anticancer Drug Screen. Data for the sgs1 strain (AID 173);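 note: 0% = growth of vehicle-only control cultures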; details: S. cerevisiae sgs1 mutant, active compounds read high
How it was run: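 Read-out: yeast growth inhibition relative to vehicle controls, following compound exposure of a strain with a defined DNA repair/cell cycle alteration.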

[15] = NCI Yeast Anticancer Drug Screen. Data for the rad18 strain (AID 177); details: S. cerevisiae rad18 mutant growth inhibition, active compounds read high
How it was run: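 Readout: growth inhibition vs vehicle controls. Cells: genetically altered yeast strain, DNA repair defect.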

[16] = NCI Yeast Anticancer Drug Screen. Data for the mlh1 rad18 strain (AID 175); details: S. cerevisiae mlh1 rad18 strain growth inhibition, active compounds read high
How it was run: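 Yeast w/ defined DNA-repair lesions; compound exposure; growth vs vehicle controls → % inhibition.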

[17] = at 5.0 µM (retest, dose inferred, filed as 0.5)
[18] = at 50.0 µM (retest, dose inferred, filed as 5.0)

Measured: growth inhibition

CCN(CC)C(C)(C)C(=O)/C=C/c1ccccc1
inactive: [1]; at 1.2 µM -1% | [1]; at 3.7 µM -1% | [1]; at 11.0 µM 0% | [1]; at 33.0 µM -1% | [1]; at 100.0 µM 2% | [2]; at 1.2 µM 0% | [2]; at 3.7 µM 5% | [2]; at 11.0 µM 2% | [2]; at 33.0 µM 2% | [2]; at 100.0 µM 4% | [3]; at 1.2 µM 2% | [3]; at 3.7 µM 6% | [3]; at 11.0 µM 8% | [3]; at 33.0 µM 6% | [3]; at 100.0 µM 5% | [4]; at 1.2 µM -3% | [4]; at 3.7 µM -3% | [4]; at 11.0 µM -3% | [4]; at 33.0 µM -1% | [4]; at 100.0 µM 2% | [5]; at 1.2 µM 0% | [5]; at 3.7 µM 2% | [5]; [17] 19% | [5]; at 11.0 µM 0% | [5]; at 33.0 µM 1% | [5]; at 50.0 µM 17.2% | [5]; at 100.0 µM 3% | [6]; at 1.2 µM 1% | [6]; at 3.7 µM 6% | [6]; [17] -15% | [6]; at 11.0 µM 5% | [6]; at 33.0 µM 9% | [6]; [18] 47% | [6]; at 50.0 µM 13.7% | [6]; at 100.0 µM 4% | [7]; at 1.2 µM -3% | [7]; at 3.7 µM -3% | [7]; at 11.0 µM 1% | [7]; at 33.0 µM 5% | [7]; at 100.0 µM 14% | [8]; [17] 42% | [8]; at 50.0 µM 17.6% | [9]; at 1.2 µM -4% | [9]; at 3.7 µM -12% | [9]; at 11.0 µM -4% | [9]; at 33.0 µM 1% | [9]; at 100.0 µM 2% | [10]; [17] -9% | [10]; [18] 46% | [10]; at 50.0 µM 7.15% | [11]; at 1.2 µM -1% | [11]; at 3.7 µM -3% | [11]; [17] 9% | [11]; at 11.0 µM 0% | [11]; at 33.0 µM -1% | [11]; at 50.0 µM 17.8% | [11]; at 100.0 µM -5% | [12]; at 1.2 µM 0% | [12]; at 3.7 µM -1% | [12]; at 11.0 µM -1% | [12]; at 33.0 µM 3% | [12]; at 100.0 µM 6% | [13]; at 1.2 µM 2% | [13]; at 3.7 µM 2% | [13]; at 11.0 µM 3% | [13]; at 33.0 µM 3% | [13]; at 100.0 µM 5% | [14]; at 1.2 µM 2% | [14]; at 3.7 µM 1% | [14]; at 11.0 µM 4% | [14]; at 33.0 µM 6% | [14]; at 100.0 µM 7% | [15]; at 1.2 µM 1% | [15]; at 3.7 µM -1% | [15]; at 11.0 µM -1% | [15]; at 33.0 µM 3% | [15]; at 100.0 µM 6%
active: [5]; [18] 80% | [8]; [18] 92% | [11]; [18] 77%

O=CC=C(c1ccccc1)c1ccccc1
inactive: [1]; at 1.2 µM -2% | [1]; at 3.7 µM 0% | [1]; at 11.0 µM -9% | [1]; at 33.0 µM 8% | [2]; at 1.2 µM -3% | [2]; at 3.7 µM 3% | [2]; at 11.0 µM -4% | [2]; at 33.0 µM 10% | [3]; at 1.2 µM 20% | [3]; at 3.7 µM 18% | [3]; at 11.0 µM 26% | [3]; at 33.0 µM 43% | [4]; at 1.2 µM -10% | [4]; at 3.7 µM -6% | [4]; at 11.0 µM 2% | [4]; at 33.0 µM 10% | [5]; at 1.2 µM 8% | [5]; at 3.7 µM 5% | [5]; [17] 41% | [5]; at 11.0 µM 4% | [5]; at 33.0 µM 11% | [5]; at 50.0 µM 39.6% | [6]; at 1.2 µM 4% | [6]; at 3.7 µM 0% | [6]; [17] 51% | [6]; at 11.0 µM 0% | [6]; at 33.0 µM 20% | [6]; at 50.0 µM -13.3% | [7]; at 1.2 µM 7% | [7]; at 3.7 µM -2% | [7]; at 11.0 µM 3% | [7]; at 33.0 µM 10% | [8]; [17] -9% | [9]; at 1.2 µM 16% | [9]; at 3.7 µM 5% | [9]; at 11.0 µM 13% | [9]; at 33.0 µM 20% | [10]; [17] 36% | [10]; at 50.0 µM 39.1% | [11]; at 1.2 µM -11% | [11]; at 3.7 µM -13% | [11]; [17] 30% | [11]; at 11.0 µM -32% | [11]; at 33.0 µM -10% | [11]; at 50.0 µM 40.6% | [12]; at 1.2 µM 4% | [12]; at 3.7 µM 9% | [12]; at 11.0 µM 6% | [12]; at 33.0 µM 22% | [13]; at 1.2 µM 5% | [13]; at 3.7 µM 10% | [13]; at 11.0 µM 16% | [13]; at 33.0 µM 19% | [14]; at 1.2 µM -3% | [14]; at 3.7 µM 4% | [14]; at 11.0 µM 11% | [14]; at 33.0 µM 43% | [16]; [17] 16% | [16]; at 50.0 µM 28.4% | [15]; at 1.2 µM 20% | [15]; at 3.7 µM 26% | [15]; at 11.0 µM 25% | [15]; at 33.0 µM 34%
active: [1]; at 100.0 µM 95% | [2]; at 100.0 µM 98% | [3]; at 100.0 µM 83% | [4]; at 100.0 µM 98% | [5]; [18] 86% | [5]; at 100.0 µM 98% | [6]; [18] 93% | [6]; at 100.0 µM 98% | [7]; at 100.0 µM 98% | [8]; [18] 97% | [8]; at 50.0 µM 80% | [9]; at 100.0 µM 98% | [10]; [18] 99% | [11]; [18] 98% | [11]; at 100.0 µM 98% | [12]; at 100.0 µM 97% | [13]; at 100.0 µM 99% | [14]; at 100.0 µM 99% | [16]; [18] 90% | [15]; at 100.0 µM 98%

Cc1nc(-[n+]2nc(-c3ccncc3)nn2-c2ccccc2)sc1C
active: [4]; at 100.0 µM 78%
inactive: [1]; at 1.2 µM -2% | [1]; at 3.7 µM -2% | [1]; at 11.0 µM 0% | [1]; at 33.0 µM 38% | [1]; at 100.0 µM 5% | [2]; at 1.2 µM -1% | [2]; at 3.7 µM -2% | [2]; at 11.0 µM -14% | [2]; at 33.0 µM 9% | [2]; at 100.0 µM -11% | [3]; at 1.2 µM 3% | [3]; at 3.7 µM 16% | [3]; at 11.0 µM 41% | [3]; at 33.0 µM 44% | [3]; at 100.0 µM 36% | [4]; at 1.2 µM -4% | [4]; at 3.7 µM -5% | [4]; at 11.0 µM 8% | [4]; at 33.0 µM 54% | [5]; at 1.2 µM -3% | [5]; at 3.7 µM -46% | [5]; [17] 1% | [5]; at 11.0 µM 3% | [5]; at 33.0 µM 48% | [5]; [18] 21% | [5]; at 50.0 µM 66.2% | [5]; at 100.0 µM 58% | [6]; at 1.2 µM -1% | [6]; at 3.7 µM -2%
